Results on 40 compounds are retold here after PubChem BioAssay (NCATS).

Records with an inconclusive call do not appear. Unmarked numbers belong to inactive results. Calls of active or inactive are those of the source. Calls follow the shape of the full dose curve; tested in HEK293 reporter line.
% is scaled to controls: 0 for no effect and ±100 for the full control effect.

The first test in a line: qHTS for Inhibitors of the Functional Ribonucleoprotein Complex (vRNP) of Lassa (LASV) Arenavirus: LASV Primary Screen - GLuc reporter signal (AID 1347082). Also: nearly all actives have a fitted effect of over 60% in size. As to conditions: LASV minigenome vRNP, Gaussia luciferase reporter; series mostly up to 57.5 µM; activity change, negative = inhibition: at the top concentration.
With `Cc1ncc(CSSCc2cnc(C)c(O)c2CO)c(CO)c1O`, the “activity change, negative = inhibition” value was -2.4%.
On to `CC1(C)OC[C@@H](COC(=O)CCc2ccc(OC[C@@H](O)CNCCNC(=O)N3CCOCC3)cc2)O1`, for which the “activity change, negative = inhibition” value is 12.6%.
On the same count and under the same terms, the same measure for `Cc1ccc(Nc2c(F)cccc2Cl)c(CC(=O)O)c1`: -10.9%; for `COc1ccnc2c1CCCCC2S(=O)c1nc2ccccc2[nH]1` (stereo not given): -5.29%; for `C=CCCCCCCCCC(=O)O`: -3%.
`C=CCc1ccccc1OCC(O)CNC(C)C` (stereo not given): the Potency result is “inactive”.
As for `CCN(CCCCOC(=O)c1ccc(OC)c(OC)c1)C(C)Cc1ccc(OC)cc1` (stereo not given), the “activity change, negative = inhibition” value is -33%.
For the compound `CN(C(=O)c1c(O)c2ccccc2n(C)c1=O)c1ccccc1`, the “activity change, negative = inhibition” value was 12.6%.
The same measure, in the same setting: for `C=C1C[C@H]2[C@@H]3C=C(C)C4=CC(=O)CC[C@]4(C)[C@H]3CC[C@]2(C)[C@@]1(OC(C)=O)C(C)=O` the value was -6.03%; for `CC[N+](CC)(CC(=O)Nc1c(C)cccc1C)Cc1ccccc1`, -10.8%; for `CCCC(=O)O[C@]1(C(=O)CC)CC[C@H]2[C@@H]3CCC4=CC(=O)CC[C@]4(C)[C@H]3[C@@H](O)C[C@@]21C`, -2.25%.
On the same count and under the same terms, the same measure for `CCCNC(C)(C)COC(=O)c1ccccc1`: -0.0007%.
Consider `CCCCNc1c(C(=O)OCC)c(C)nc2c1cnn2CC`, for which the Potency entry is “inactive”.
As for `C[C@@H](O)[C@H]1C(=O)N2C(C(=O)O)=C([C@H]3CCCO3)S[C@H]12`, the “activity change, negative = inhibition” value is 4.77%.
The same measure, in the same setting: the same measure for `CCOc1ccc(NC(C)=O)cc1`: 7.74%; for `CCN(CC)CCSC(=O)C(c1ccccc1)c1ccccc1`: 0.0158%.
On to `OC[C@@H](O)[C@H](O)[C@H](O)[C@@H](O)CO`, for which the Potency entry was “inactive”.
Regarding `NS(=O)(=O)c1cc(C(=O)O)c(NCc2ccco2)cc1Cl`, the Potency result was “inactive”.
On to `COc1ccc(-c2cc(C(F)F)nn2-c2ccc(S(N)(=O)=O)cc2)cc1F`, for which the “activity change, negative = inhibition” value is 9.15%.
Still for that read-out and setting: the same measure for `CNc1c2c(nn1C)CCCC2`: -12.4%.
Take `c1cnc(N2CCN(Cc3ccc4c(c3)OCO4)CC2)nc1`: the Potency entry is “inactive”.
For `N[C@@H](Cc1ccc(O)cc1)C(=O)O`, the activity change, negative = inhibition is 4.89% [at 11.5 µM].
Still for that read-out and setting: the same measure for `OC(C#CCN1CCCC1)(c1ccccc1)c1ccccc1`: 3.93%; for `CN1C(=O)CC(c2ccccc2)C1=O` (stereo not given): 0.252%.
As to `CCOC(=O)[C@H](CCc1ccccc1)N[C@H]1CS[C@H](c2cccs2)CN(CC(=O)O)C1=O`, the Potency result is “inactive”.
Take `N[C@H](Cc1c[nH]c2ccccc12)C(=O)O`: the “activity change, negative = inhibition” value is -6.35%.
On to `CCOc1c(N2CCOCC2)cnn(C)c1=O`, for which the “activity change, negative = inhibition” value is 6.46%.
Same read-out and setting: for `CCOC(CN1CCN(CC(C)C(=O)c2ccccc2)CC1)c1ccccc1` (stereo not given) the value was 2.05% [at 24.7 µM].
Same read-out and setting: for `C=C(C)C(=O)OCC(O)CO` (stereo not given) the value was -8.09%; for `NC(=O)C1(N2CCCCC2)CCN(CCCC(=O)c2ccc(F)cc2)CC1`, -1%.
Consider `O=C(/C=C/c1ccc(O)c(O)c1)O[C@@H]1C[C@@](OC(=O)/C=C/c2ccc(O)c(O)c2)(C(=O)O)C[C@@H](O)[C@@H]1O`, for which the “activity change, negative = inhibition” value was -32%.
On to `CC(=O)O[C@H]1CC[C@@]2(C)C(=CC[C@@H]3[C@@H]2CC[C@]2(C)C(C(C)=O)=CC[C@@H]32)C1`, for which the “activity change, negative = inhibition” value was 0.863%.
Same read-out and setting: for `CC(C)Cc1ccc(C(C)C(=O)OCc2ccccn2)cc1` (stereo not given) the value was -3.81%; for `CC(=O)OCC(=O)Nc1cc(C#N)cc(NC(=O)COC(C)=O)c1Cl`, 2.19%; for `CCOC(=O)c1cc(=O)c2c(OCC(COc3cccc4oc(C(=O)OCC)cc(=O)c34)OC(=O)[C@@H](N)CCCCN)cccc2o1`, 1.08%.
For `CCN[C@H]1C[C@H](C)S(=O)(=O)c2sc(S(N)(=O)=O)cc21`, the Potency result is “inactive”.
On to `NCC1CCC(C(=O)Oc2ccc(CCC(=O)O)cc2)CC1` (stereo not given), for which the “activity change, negative = inhibition” value was 1.03%.
The same measure, in the same setting: the same measure for `CCc1cccc2c(CCO)c[nH]c12`: -4.7%; for `Oc1ccc(Cl)cc1Cc1cc(Cl)ccc1O`: -13.8%; for `CCC(CN)=C(c1ccccc1)c1ccccc1`: -0.912%.

The nature of the next test: qHTS for Inhibitors of the Functional Ribonucleoprotein Complex (vRNP) of Lassa (LASV) Arenavirus: Viability assay - alamar blue signal for LASV Primary Screen (AID 1347083). Also: nearly all actives have a fitted effect of over 80% in size. As to conditions: cell viability, alamar blue fluorescence (LASV minigenome counter-screen); series mostly up to 57.5 µM; activity change, negative = reduced viability: at the top concentration.
As for `Cc1ncc(CSSCc2cnc(C)c(O)c2CO)c(CO)c1O`, the “activity change, negative = reduced viability” value is 13.4%.
On the same count and under the same terms, the same measure for `CC1(C)OC[C@@H](COC(=O)CCc2ccc(OC[C@@H](O)CNCCNC(=O)N3CCOCC3)cc2)O1`: -1.15%.
Still for that read-out and setting: the same measure for `Cc1ccc(Nc2c(F)cccc2Cl)c(CC(=O)O)c1`: -5.25%; for `COc1ccnc2c1CCCCC2S(=O)c1nc2ccccc2[nH]1` (stereo not given): -0.731%; for `C=CCCCCCCCCC(=O)O`: -5.62%.
Take `C=CCc1ccccc1OCC(O)CNC(C)C` (stereo not given): the Potency result is “inactive”.
As to `CCN(CCCCOC(=O)c1ccc(OC)c(OC)c1)C(C)Cc1ccc(OC)cc1` (stereo not given), the “activity change, negative = reduced viability” value was -115%.
On the same count and under the same terms, the same measure for `CN(C(=O)c1c(O)c2ccccc2n(C)c1=O)c1ccccc1`: 4.82%; for `C=C1C[C@H]2[C@@H]3C=C(C)C4=CC(=O)CC[C@]4(C)[C@H]3CC[C@]2(C)[C@@]1(OC(C)=O)C(C)=O`: 2.04%; for `CC[N+](CC)(CC(=O)Nc1c(C)cccc1C)Cc1ccccc1`: 4.95%.
Take `CCCC(=O)O[C@]1(C(=O)CC)CC[C@H]2[C@@H]3CCC4=CC(=O)CC[C@]4(C)[C@H]3[C@@H](O)C[C@@]21C`: the “activity change, negative = reduced viability” value is 0.116%.
For the compound `CCCNC(C)(C)COC(=O)c1ccccc1`, the “activity change, negative = reduced viability” value was 6.29%.
For the compound `CCCCNc1c(C(=O)OCC)c(C)nc2c1cnn2CC`, the Potency result was “inactive”.
In the case of `C[C@@H](O)[C@H]1C(=O)N2C(C(=O)O)=C([C@H]3CCCO3)S[C@H]12`, the “activity change, negative = reduced viability” value is -2.23%.
The same measure, in the same setting: the same measure for `CCOc1ccc(NC(C)=O)cc1`: 5.78%; for `CCN(CC)CCSC(=O)C(c1ccccc1)c1ccccc1`: -15.6%.
`OC[C@@H](O)[C@H](O)[C@H](O)[C@@H](O)CO`: the Potency result is “inactive”.
Same read-out and setting: the same measure for `NS(=O)(=O)c1cc(C(=O)O)c(NCc2ccco2)cc1Cl`: “inactive”.
`COc1ccc(-c2cc(C(F)F)nn2-c2ccc(S(N)(=O)=O)cc2)cc1F`: the “activity change, negative = reduced viability” value is -9.82%.
For `CNc1c2c(nn1C)CCCC2`, the “activity change, negative = reduced viability” value was 7.48%.
`c1cnc(N2CCN(Cc3ccc4c(c3)OCO4)CC2)nc1`: the Potency entry is “inactive”.
On to `N[C@@H](Cc1ccc(O)cc1)C(=O)O`, for which the activity change, negative = reduced viability was 15.7% [at 11.5 µM].
For the compound `OC(C#CCN1CCCC1)(c1ccccc1)c1ccccc1`, the “activity change, negative = reduced viability” value was 0.766%.
Take `CN1C(=O)CC(c2ccccc2)C1=O` (stereo not given): the “activity change, negative = reduced viability” value is 1.83%.
On the same count and under the same terms, for `CCOC(=O)[C@H](CCc1ccccc1)N[C@H]1CS[C@H](c2cccs2)CN(CC(=O)O)C1=O` the value was 1.67%.
For the compound `N[C@H](Cc1c[nH]c2ccccc12)C(=O)O`, the “activity change, negative = reduced viability” value was -3.22%.
On to `CCOc1c(N2CCOCC2)cnn(C)c1=O`, for which the “activity change, negative = reduced viability” value was 1.81%.
The same measure, in the same setting: the same measure for `CCOC(CN1CCN(CC(C)C(=O)c2ccccc2)CC1)c1ccccc1` (stereo not given): -0.251% [at 24.7 µM]; for `C=C(C)C(=O)OCC(O)CO` (stereo not given): 3.22%.
For `NC(=O)C1(N2CCCCC2)CCN(CCCC(=O)c2ccc(F)cc2)CC1`, the “activity change, negative = reduced viability” value is 15.8%.
For `O=C(/C=C/c1ccc(O)c(O)c1)O[C@@H]1C[C@@](OC(=O)/C=C/c2ccc(O)c(O)c2)(C(=O)O)C[C@@H](O)[C@@H]1O`, the “activity change, negative = reduced viability” value is -61.5%.
With `CC(=O)O[C@H]1CC[C@@]2(C)C(=CC[C@@H]3[C@@H]2CC[C@]2(C)C(C(C)=O)=CC[C@@H]32)C1`, the “activity change, negative = reduced viability” value was 11.5%.
As for `CC(C)Cc1ccc(C(C)C(=O)OCc2ccccn2)cc1` (stereo not given), the “activity change, negative = reduced viability” value was 0.683%.
Still for that read-out and setting: the same measure for `CC(=O)OCC(=O)Nc1cc(C#N)cc(NC(=O)COC(C)=O)c1Cl`: -0.848%.
The same measure, in the same setting: the same measure for `CCOC(=O)c1cc(=O)c2c(OCC(COc3cccc4oc(C(=O)OCC)cc(=O)c34)OC(=O)[C@@H](N)CCCCN)cccc2o1`: 10.3%.
Turning to `CCN[C@H]1C[C@H](C)S(=O)(=O)c2sc(S(N)(=O)=O)cc21`, the Potency result is “inactive”.
Regarding `NCC1CCC(C(=O)Oc2ccc(CCC(=O)O)cc2)CC1` (stereo not given), the “activity change, negative = reduced viability” value was -4.56%.
Same read-out and setting: the same measure for `CCc1cccc2c(CCO)c[nH]c12`: -4.09%.
On to `Oc1ccc(Cl)cc1Cc1cc(Cl)ccc1O`, for which the “activity change, negative = reduced viability” value is 4.19%.
In the case of `CCC(CN)=C(c1ccccc1)c1ccccc1`, the “activity change, negative = reduced viability” value was 0.819%.
